From PubChem BioAssay
The list is not random: actives were taken first. Their share in the collection is about 2.9%.
GDH-TPI counter-1 = inhibits GDH-TPI coupling enzymes, artifact for Mtb FBA screen | inhibition, % at 4.8 µM | GDH-TPI coupled enzyme counterscreen, NADH absorbance | actives 1.2% (n = 360,000) | AID 588335; in the data active = inhibition above about 30%;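 note: 0% = DMSO wells and 100% = wells lacking the enzyme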
BioA inh = blocks M. tuberculosis BioA enzyme activity; purified M. tuberculosis BioA enzyme, plate reader; inhibition, % at 9.99 µM; actives 0.096% (n = 360,000); AID 602481; in the data active = inhibition above about 40%; inconclusive = no clear call, values can overlap the other calls
Mtb hypoxia inh = Mtb hypoxia fluorescent reporter inhibition | M. tuberculosis hypoxia-regulated fluorescent reporter, fluorescence | fluorescence inhibition, % (concentration not given with the values) | actives 0.1% (n = 300,000); in the data active = fluorescence inhibition mostly above about 23%, no sharp cut-off; inactive = mostly below about 17%
Mtb FBA inh = inhibits M. tuberculosis FBA enzyme | P9WQA3 | purified M. tuberculosis FBA, fluorescence read-out | inhibition, % at 1 µM | actives 2.3% (n = 360,000);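 note: 0% = vehicle and 100% = reference inhibitor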
Target sequence (P9WQA3 whole entry, looked up): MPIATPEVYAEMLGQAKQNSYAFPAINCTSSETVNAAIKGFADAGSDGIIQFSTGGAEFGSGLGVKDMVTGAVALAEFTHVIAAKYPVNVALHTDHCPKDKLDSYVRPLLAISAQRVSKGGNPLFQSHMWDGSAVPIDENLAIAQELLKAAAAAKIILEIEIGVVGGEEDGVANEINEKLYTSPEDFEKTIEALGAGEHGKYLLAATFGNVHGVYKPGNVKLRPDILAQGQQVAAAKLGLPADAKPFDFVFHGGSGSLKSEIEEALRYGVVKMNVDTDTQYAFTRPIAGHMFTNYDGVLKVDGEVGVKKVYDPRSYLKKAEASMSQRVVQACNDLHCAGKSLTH
FadD28 FP inh = inhibitors of Mycobacterium tuberculosis FadD28 bisubstrate binding. inhibition, % at 12.5 µM. FadD28 bisubstrate probe binding, fluorescence polarization. actives 0.22% (n = 360,000); in the data active = inhibition above about 8.5%, passing the limit was not always enough; inconclusive = no clear call, values can overlap the other calls
Mtb FBA inh conf = Mtb FBA inhibition, confirmed; shares compounds with Mtb FBA inh; purified M. tuberculosis FBA, fluorescence read-out; inhibition, % at 1 µM; actives 78% (n = 5,600);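 note: 0% = vehicle wells and 100% = reference inhibitor wells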
GDH-TPI counter-2 = GDH-TPI inhibition counter-screen for FBA inhibitors. actives 81% (n = 5,600). shares compounds with Mtb FBA inh. GDH-TPI coupled enzyme counterscreen, fluorescence. inhibition, % at 1 µM. AID 652141; in the data active = inhibition above about 10%
GDH-TPI DR = inhibits GDH-TPI coupling enzymes in dose response; shares compounds with Mtb FBA inh; IC50, µM; GDH-TPI coupled enzyme assay, fluorescence, artifact counterscreen; actives 79% (n = 170); call rule not given here
* = called active by the depositor; ? = inconclusive; nt = not tested or not shown; + = active, no number. Cut-off read from the data, not from the text of the source, unless noted: active = inhibition above about 27%; inactive = the rest.

SMILES	GDH-TPI counter-1	BioA inh	Mtb hypoxia inh	Mtb FBA inh	FadD28 FP inh	Mtb FBA inh conf	GDH-TPI counter-2	others
CCOC(=O)NN1C(=O)c2ccccc2NC1(C)C	3	1	0	104*	-2	136*	112*
Cc1ccc(C(=O)Oc2ccc3ccc(=O)oc3c2)cc1	13	-2	-12	22	1	nt	nt
Cc1ccc(S(=O)(=O)Nc2ccc3c(c2)C(=O)N([C@H](C)CO)C[C@H](C)[C@@H](CN(C)C(=O)NC(C)C)OCCCC[C@H](C)O3)cc1	nt	-2	nt	nt	nt	nt	nt
CCn1c(SCc2ccccc2Cl)nc2nc3c(cc2c1=O)CCCC3	3	-1	4	28*	-3	85*	61*
O=C(OCc1cc(=O)oc2cc(O)ccc12)c1cc(S(=O)(=O)N2CCOCC2)ccc1F	20	-2	1	41*	-1	-1	-5
CCCc1cc(=O)oc2cc(OC3CCCCC3=O)ccc12 (stereo not given)	14	-3	4	45*	-2	26	22*
CCCC1OC23CCCCC2C(C#N)(C(=N)O3)C1(C#N)C#N (stereo not given)	1	-3	8	37*	1	15	-2	GDH-TPI DR=>10
O=C(NN=Cc1cccc([N+](=O)[O-])c1)c1ccc2c(c1)OCCO2	nt	nt	7	nt	nt	nt	nt
COc1cc(C(=O)NN=C2CCS(=O)(=O)c3ccc(F)cc32)cc(OC)c1OC	nt	nt	12	nt	nt	nt	nt
O=C(O)C1=CC(c2cccs2)CC(OCc2ccc(CO)cc2)O1 (stereo not given)	nt	nt	18	nt	nt	nt	nt
CCCC(=O)Nc1cc(-c2nc3ncccc3o2)ccc1C	11	1	25	60*	1	99*	65*
CCOc1cc(C2Nc3ccccc3C(=O)N2c2ccccc2)c(Br)cc1OCC(=O)O (stereo not given)	9	3	5	39*	0	105*	84*
CCN(CC)c1cc(C)c(C#N)c2nc3ccccc3n12	-14	0	19	23	-4	nt	nt
CC(=O)N(C)C1(c2nnnn2CCOC(=O)Nc2ccc(Cl)cc2)CCCCC1	-15	0	2	52*	-5	13	4
O=S(=O)(c1cccc(F)c1)N1CC[C@@H]2[C@@H](CO)Nc3ccc(Br)cc3[C@@H]21	nt	4	nt	nt	nt	nt	nt
Cc1cc(O)c(-c2cc(O)c(C)cc2O)cc1O	-6	6	16	37*	1	104*	82*
N#Cc1ccc(-c2ccc(OCC(=O)NCC(=O)Nc3ccc(F)c(F)c3F)cc2)cc1	11	-2	11	30*	0	+	+
C[C@H](CO)N1C[C@H](C)[C@@H](CN(C)C(=O)C2CCCCC2)Oc2ncc(C#CCc3ccccc3)cc2C1=O	nt	0	nt	nt	nt	nt	nt
COc1cc(OC)cc(-c2c(-c3ccc(F)cc3)c3cc(-c4cccc5[nH]ccc45)ccc3n2C)c1	29	-1	19	48*	0	5	-9
C[C@H]1CN([C@@H](C)CO)C(=O)c2cc(-c3ccncc3)cnc2O[C@@H]1CN(C)S(=O)(=O)c1ccccc1	nt	17	nt	nt	nt	nt	nt
COCCCNC(=O)c1cc2c(-c3cccc(OC)c3)nn(C)c2s1	11	nt	-5	89*	-7	119*	107*
COc1cccc2c(=O)c(SC(F)(F)C(F)C(F)(F)F)c(C)[nH]c12 (stereo not given)	14	-1	4	35*	-5	114*	100*
O=C(NCC1CC1)C1Cc2c(-c3cccc(F)c3)ccnc2O1 (stereo not given)	10	1	nt	2	-2	nt	nt
COc1cc2oc(=O)ccc2cc1[C@@H](O)[C@@H]1OC(C)(C)OC1(C)C	13	-1	12	29*	-2	79*	40*
CCCSc1ccccc1C(=O)N1CCN(C(=O)c2ccco2)CC1	12	1	-14	55*	0	+	+
SMILES	GDH-TPI counter-1	BioA inh	Mtb hypoxia inh	Mtb FBA inh	FadD28 FP inh	Mtb FBA inh conf	GDH-TPI counter-2	others
CCOc1c2ccc(C(=O)NCc3ccc4c(c3)OCO4)cc2nn1CC	8	2	10	51*	-2	102*	84*
Cc1cc(OCC(=O)N2CCC[C@@H]2C(=O)O)c2c(C)c(C)c(=O)oc2c1	8	-1	nt	84*	-1	123*	98*
O=C(COc1ccc2c3c(c(=O)oc2c1)CCC3)NCCN1CCOCC1	3	1	12	10	-2	nt	nt
C[C@@H]1CN([C@@H](C)CO)C(=O)CCCn2cc(nn2)CO[C@@H]1CN(C)Cc1ccccc1	nt	-1	nt	nt	nt	nt	nt
CC1CN(c2oc(-c3ccco3)nc2C#N)CC(C)O1 (stereo not given)	14	-1	-3	88*	2	138*	93*
Cc1ccc(OCC(=O)N2CCOCC2)cc1C	3	0	5	2	-2	nt	nt
CC(C)Cc1nc2oc3c(Cl)ncnc3c2c2c1CCCC2	1	3	7	-2	-3	nt	nt
COC(=O)c1ccc(C(=O)OC)c(NC(=S)N2CCCCC2C)c1 (stereo not given)	2	nt	nt	100*	-4	60*	59*
O=S1c2ccccc2-c2ccccc21	-1	0	nt	1	-2	nt	nt
O=C(NCC[C@@H]1CC[C@@H](NS(=O)(=O)c2ccc(Oc3ccccc3)cc2)[C@H](CO)O1)C1CC1	nt	1	nt	nt	nt	nt	nt
COc1ccc(OCC(=O)Nc2ccc(N3CCOCC3)c(Cl)c2)cc1	0	-3	nt	-1	4	nt	nt
Nc1ccc(-c2nc3ncccc3o2)c(Cl)c1	47*	2	-3	91*	-1	1	3
O=C(COCC(=O)NN=Cc1ccccc1F)NN=Cc1ccccc1F	nt	nt	4	nt	nt	nt	nt
CCOC(=O)/C(C#N)=C/c1c[nH]c2ccccc12	20	nt	4	1	-2	nt	nt
COCC(=O)N(C)C[C@H]1[C@H](c2ccccc2)[C@@H](CO)N1C(=O)NC(C)C	nt	-1	nt	nt	nt	nt	nt
c1ccc2[nH]c(-c3ccnc4ccccc34)nc2c1	25	2	-3	45*	-4	119*	87*
Cc1cc(C=Nn2cnnc2)c(C)n1-c1ccc(OCc2ccc(F)cc2)cc1	nt	nt	18	nt	nt	nt	nt
CNc1ccccc1C(=O)OCC(=O)Nc1ccc2c(c1)OCO2	2	0	1	53*	-3	101*	69*
C=CCN(CC=C)Cc1c(O)ccc2c1oc(=O)c1ccccc12	13	7	13	3	-1	nt	nt
COc1cc(C=Nc2oc(-c3ccccc3)cc2C#N)ccc1O	nt	nt	-4	nt	nt	nt	nt
CCOC(=O)N1CCc2cc(OC)c(OC)c3c2c1cc1cc(OC)c(OC)cc13	9	nt	nt	38*	-2	12	-1	GDH-TPI DR=5.5*
Cc1c(Cc2ccccc2)c(=O)oc2cc(OCC(=O)NCc3ccccn3)ccc12	13	2	7	78*	-2	88*	70*
